Measured potencies and affinities stand elsewhere. Calls of active or inactive are those of the source. The rule behind the calls is not given here.
Test: inhibitors of orthopox intermediate gene expression, dose response, cell-based, single fluorophore reporter, dry powder (AID 1117271)

Compound: COc1ccccc1-c1ccc(CN(C)C[C@@H]2Oc3cc(C#C[C@@H](C)O)ccc3S(=O)(=O)N([C@@H](C)CO)C[C@@H]2C)cc1
- outcome: inactive
